Results filed as inconclusive are left out. Where a call stands in place of a potency, no number is given. Activity calls are given as the source filed them. Calls come from the whole dose curve.
Potency is the fitted concentration of half-maximal effect.

This assay can be described thus: Primary qHTS for inhibitors of MERS-S pseudo-typed particle cell entry (AID 1479149). Note: nearly all actives have a fitted effect of over 60% in size. The following applies: MERS-S pseudotyped particle entry, luciferase; series mostly up to 57.1 µM. On the technique in general: Quantitative high-throughput screening tests each substance at several concentrations.
For `CCN(CC)C(=O)[C@]1(c2ccccc2)C[C@H]1CN`, the Potency result was “inactive”.
As for `Cc1c(N)nc(C(CC(N)=O)NCC(N)C(N)=O)nc1C(=O)NC(C(=O)NC(C)C(O)C(C)C(=O)NC(C(=O)NCCc1nc(-c2nc(C(=O)NCCCN[C@@H](C)c3ccccc3)cs2)cs1)C(C)O)C(O[C@@H]1O[C@@H](CO)[C@@H](O)[C@H](O)[C@@H]1O[C@H]1O[C@H](CO)[C@@H](O)[C@H](OC(N)=O)[C@@H]1O)c1cnc[nH]1` (stereo not given in full), the Potency result is “inactive”.
The same measure, in the same setting: the result for `N[C@H](Cc1cnc[nH]1)C(=O)O` reads “inactive”.
Still for that read-out and setting: the result for `CCCCCCCCCCCCCCCCCC(=O)NCCCC[C@H](NC(=O)CC[C@@H](NC(=O)[C@H](C)NC(=O)[C@@H](C)O[C@H]1[C@H](O)[C@@H](CO)OC(O)[C@@H]1NC(C)=O)C(N)=O)C(=O)O` (stereo not given in full) reads “inactive”.
On the same count and under the same terms, the result for `CN1N=C2CCN(C(=O)[C@H](COCc3ccccc3)NC(=O)C(C)(C)N)C[C@]2(Cc2ccccc2)C1=O` reads “inactive”.
Take `CCC(c1ccccc1)c1c(O)c2ccccc2oc1=O` (stereo not given): the Potency result is “inactive”.
As for `CCCCC(=O)N(Cc1ccc(-c2ccccc2-c2nn[nH]n2)cc1)[C@H](C(=O)O)C(C)C`, the Potency entry is “inactive”.
Same read-out and setting: the result for `CC1CCCCN1CCCOC(=O)c1ccccc1` (stereo not given) reads “inactive”; that for `N=C(N)c1ccc(/C=C/c2ccc(C(=N)N)cc2O)cc1`, “inactive”; that for `C[C@H]1[C@H](OC(=O)CCC(=O)O)O[C@@H]2O[C@@]3(C)CC[C@H]4[C@H](C)CC[C@@H]1[C@@]24OO3`, 2.82 µM (active).
On the same count and under the same terms, the result for `CCCCCCCCCCCCCCCC(=O)OCC(O)C1OC(=O)C(O)=C1O` (stereo not given) reads “inactive”.
The same measure, in the same setting: the result for `C=C1c2c(Cl)ccc(O)c2C(O)=C2C(=O)[C@@]3(O)C(O)=C(C(N)=O)C(=O)[C@@H](N(C)C)[C@@H]3[C@@H](O)[C@H]12` reads 20 µM (active).
As for `CN(C)CCC(O)(c1ccccc1)c1ccccc1Cl` (stereo not given), the Potency result was “inactive”.
On the same count and under the same terms, the result for `CC(C)N(CCCCOCC(=O)NS(C)(=O)=O)c1cnc(-c2ccccc2)c(-c2ccccc2)n1` reads “inactive”.
Same read-out and setting: the result for `O=C(O)[C@H]1OC(O)[C@H](O)[C@@H](O)[C@@H]1O` (stereo not given in full) reads “inactive”; that for `O=C(O)C[C@@H]1CC[C@H](NC(=O)Cc2cccs2)B(O)O1`, “inactive”; that for `CNCc1cc(-c2ccccc2F)n(S(=O)(=O)c2cccnc2)c1`, “inactive”.
In the case of `CCC(=O)O[C@@H](OP(=O)(CCCCc1ccccc1)CC(=O)N1C[C@H](C2CCCCC2)C[C@H]1C(=O)O)C(C)C` (stereo not given in full), the outcome is “inactive [at 11.4 µM]”.
Same read-out and setting: the result for `CN1c2c(nc(N)[nH]c2=O)NC[C@@H]1CNc1ccc(C(=O)N[C@@H](CCC(=O)O)C(=O)O)cc1` reads “inactive [at 5.34 µM]”.
With `C[C@H](Cc1cc2c(c(C(N)=O)c1)N(CCCO)CC2)NCCOc1ccccc1OCC(F)(F)F`, the Potency result is “inactive”.
Turning to `CCCCCCCCCCCCOC(=O)CS(=O)(=O)O`, the Potency entry is “inactive”.
The same measure, in the same setting: the result for `O=C(O)c1cc2ccccc2c(Cc2c(O)c(C(=O)O)cc3ccccc23)c1O` reads “inactive”; that for `CN[C@@H]1[C@@H](O)[C@@H](O[C@@H]2[C@@H](O)[C@H](OC3O[C@H](CN)[C@@H](O)[C@H](O)[C@H]3O)[C@@H](N)C[C@H]2NC(=O)[C@@H](O)CN)OC[C@]1(C)O` (stereo not given in full), “inactive”.
In the case of `O=C(O)C(O)C(O)C(=O)O` (stereo not given), the Potency entry is “inactive”.
With `CC(C)(C)C(=O)OCOC(=O)[C@@H]1N2C(=O)[C@@H](N=CN3CCCCCC3)[C@H]2SC1(C)C`, the Potency result is “inactive”.
On the same count and under the same terms, the result for `CC(=O)Nc1c(I)c(C(=O)N[C@H]2C(O)O[C@H](CO)[C@@H](O)[C@@H]2O)c(I)c(N(C)C(C)=O)c1I` (stereo not given in full) reads “inactive”; that for `COc1nc2ccc(Br)cc2cc1[C@@H](c1ccccc1)[C@@](O)(CCN(C)C)c1cccc2ccccc12`, “inactive”; that for `COc1cc(N)cn[n+]1-c1ccccc1`, “inactive”.
Still for that read-out and setting: the result for `CON=C1C[C@]2(C[C@@H]3C[C@@H](C/C=C(\C)C[C@@H](C)/C=C/C=C4\CO[C@@H]5[C@H](O)C(C)=C[C@@H](C(=O)O3)[C@]45O)O2)O[C@H](/C(C)=C/C(C)C)[C@H]1C` reads “inactive”; that for `OC(c1ccccc1)(c1ccccc1)C12CC[N+](CCOCc3ccccc3)(CC1)CC2`, “inactive”.

The values are drawn from PubChem BioAssay (NCATS).
